Assay results reported in PubChem BioAssay AID1053184 (Broad Institute, 2014).
Potency and affinity values are given separately. Activity calls are given as the source filed them.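 Rule for the calls: active = cell killing, with a fitted half-maximal concentration at or below twice the top valid dose tested; inconclusive = flat curve between 30% and 70% signal loss, or poor fit; inactive = effect in the rising direction, plus the rest.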

Test: A549 cell viability loss – cherry-picked samples, cytotoxicity control, dose response (AID 1053184)

SMILES | outcome
CO[C@@H](CN(C)Cc1cc(F)ccc1F)[C@@H](C)CN(C(=O)Nc1ccc(C(F)(F)F)cc1)[C@H](C)CO | inactive
COc1ccc2c3c(n(C)c2c1)[C@@H](CO)N(CC1CC1)CC31CN(C(=O)c2ccc3c(c2)OCO3)C1 | inactive
CN(C)C(=O)c1cccc(-c2ccc(C3[C@@H]4CN(Cc5ccccc5F)C[C@H]3N4)cc2)c1 (stereo partly specified) | inactive
CNC[C@@H]1Oc2cc(C#Cc3ccccc3OC)ccc2S(=O)(=O)N([C@H](C)CO)C[C@H]1C | inactive
C[C@H](CO)N1C[C@H](C)[C@@H](CN(C)Cc2ccccc2)Oc2c(NC(=O)Cc3cn(C)c4ccccc34)cccc2C1=O | inactive
C[C@H]1CNC(=O)[C@@H](Cc2ccc(C(F)(F)F)cc2)CCn2nncc2COC1 | inactive
COc1cccc(-c2cccc(-c3nc(C(=O)Nc4ccc(-c5ccccc5)cc4)cc4c3[C@@H](CCO)N(S(=O)C(C)(C)C)C4)c2)c1 (stereo partly specified) | inactive
C/C=C/c1ccc([C@H]2[C@@H](CO)N3C(=O)CN(Cc4ccc(F)cc4)C[C@@H]23)cc1 | inactive
COc1cc(CN2C[C@@H]3N[C@H](C2)C3c2ccc(-c3ccc(C#N)cc3)cc2)cc(OC)c1 (stereo partly specified) | inactive
N#Cc1cccc(-c2ccc(C3[C@@H]4CN(C(=O)Nc5ccc(C(F)(F)F)cc5)C[C@H]3N4)cc2)c1 (stereo partly specified) | inactive
O=S(=O)(c1ccc(F)cc1)N1C[C@@H]2N[C@H](C1)C2c1ccc(/C=C/c2ccccc2)cc1 (stereo partly specified) | inactive
